Source: PubChem BioAssay (EPA / NIEHS)
Active and inactive are the calls of the source. The calls were made as follows: active = hit-call score of the fitted dose curve at least 0.9, where 1 is the maximum; inactive = score below 0.9.

The compounds below were run on CD40, CD40 (gene 958) (assay: BSK_LPS_CD40: BioMAP Diversity Plus: LPS Assay for CD40 Biomarker Activity (AID 2283076)). Conditions: primary human HUVEC with PBMC; actives raise or lower the signal.
Procedure, shortened: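 Primary human umbilical vein endothelial cells co-cultured with peripheral blood mononuclear cells, LPS-stimulated, were dosed with chemical and read 24 h later. CD40 levels were measured by ELISA and fitted bidirectionally against DMSO as negative control and baseline.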
In the case of `Nc1nc(N)c2nc(CNc3ccc(C(=O)N[C@@H](CCC(=O)O)C(=O)O)cc3)cnc2n1`, the outcome is reported as “inactive”. For `NS(=O)(=O)c1cc2c(cc1Cl)NCNS2(=O)=O`, the outcome was “inactive”. For `O=C(N[C@@H](Cc1ccccc1)[C@@H](O)C(=O)N1C[C@@H](O)[C@@H](O)C1)c1cc2cc(Cl)ccc2[nH]1`, the outcome was “inactive”. For `COc1ccc(C)cc1N`, the outcome was “inactive”. `CCc1c(C(=O)NN2CCCCC2)nn(-c2ccc(Cl)cc2Cl)c1-c1ccc(Br)cc1` was tested, and the AC50 was 12.3 µM (active). `COc1ccc2c(c1)c(CC(=O)O)c(C)n2C(=O)c1ccc(Cl)cc1` was tested, and the outcome was “inactive”. `Cc1ccc(C)c(O)c1C` was tested, and the outcome was “inactive”. With `COCCOCCOC` the outcome was “inactive”. For `CN1CCN(Cc2cc(-c3ccc4[nH]c(=O)oc4c3)co2)[C@@H](c2ccc(F)cc2)C1`, the outcome was “inactive”. `Cc1nc(-c2ccc3c(c2)CCN(CCC2CCC(NC(=O)/C=C/c4ccc(F)cc4)CC2)CC3)no1` (configuration not stated) was tested, and the AC50 was 3.86 µM (active). With `O=C(O)Cc1ccccc1Nc1c(Cl)cccc1Cl` the outcome was “inactive”. With `FC(F)(F)C(F)(F)C(F)(F)C(F)(F)C(F)(F)C(F)(F)CCI` the outcome was “inactive”. `COc1cc(-c2nc(NC(=O)c3cc4cc(C)cc(C)c4n3CC(=O)O)sc2CCC2CCCCC2)c(OC)cc1Cl` was tested, and the AC50 was 3.16 µM (active). In the case of `CC(=O)OC/C=C(\C)CCC=C(C)C`, the outcome is reported as “inactive”. In the case of `CCOC(=O)C(C)(C)Oc1ccc(Cl)cc1`, the outcome is reported as “inactive”. For `CN1CCCC1=O`, the outcome was “inactive”. For `CCNc1cccc(C)c1`, the outcome was “inactive”. For `CCCCCCCCCCCCCCCCCC(=O)O`, the outcome was “inactive”. In the case of `Cc1oc(-c2ccccc2)nc1CCOc1cccc2c1ccn2CCC(=O)O`, the outcome is reported as “inactive”. For `CC1(C)NC(=O)NC1=O`, the outcome was “inactive”. With `Cc1ccccc1Cl` the outcome was “inactive”. With `Cc1cc(NC(=O)C(=O)O)cc(C)c1Oc1ccc(O)c2c1CCC2` the outcome was “inactive”. For `Cc1cccc(Nc2cc(Cl)nc(SCC(=O)O)n2)c1C`, the outcome was “inactive”. With `CC(C)(C)c1cc(O)c(C(C)(C)C)cc1O` the outcome was “inactive”. For `Cc1nc(C)nc(N2C[C@@H](C)N(c3ccnc([C@@H](C)O)n3)[C@@H](C)C2)n1`, the outcome was “inactive”. `CC(=O)Oc1ccccc1C(=O)O` was tested, and the outcome was “inactive”. In the case of `CCCCCCOCCO`, the outcome is reported as “inactive”. In the case of `CCCCCCCCCCCCCCCC`, the outcome is reported as “inactive”. With `C[Si]1(C)O[Si](C)(C)O[Si](C)(C)O[Si](C)(C)O1` the outcome was “inactive”.

The compounds below were run on E-selectin (Homo sapiens) (UniProt P16581) (assay: BSK_LPS_Eselectin: BioMAP Diversity Plus: LPS Assay for Eselectin Biomarker Activity (AID 2283077)). Conditions: primary human HUVEC with PBMC; actives raise or lower the signal.
Sequence of E-selectin (Homo sapiens) (P16581 whole entry, looked up): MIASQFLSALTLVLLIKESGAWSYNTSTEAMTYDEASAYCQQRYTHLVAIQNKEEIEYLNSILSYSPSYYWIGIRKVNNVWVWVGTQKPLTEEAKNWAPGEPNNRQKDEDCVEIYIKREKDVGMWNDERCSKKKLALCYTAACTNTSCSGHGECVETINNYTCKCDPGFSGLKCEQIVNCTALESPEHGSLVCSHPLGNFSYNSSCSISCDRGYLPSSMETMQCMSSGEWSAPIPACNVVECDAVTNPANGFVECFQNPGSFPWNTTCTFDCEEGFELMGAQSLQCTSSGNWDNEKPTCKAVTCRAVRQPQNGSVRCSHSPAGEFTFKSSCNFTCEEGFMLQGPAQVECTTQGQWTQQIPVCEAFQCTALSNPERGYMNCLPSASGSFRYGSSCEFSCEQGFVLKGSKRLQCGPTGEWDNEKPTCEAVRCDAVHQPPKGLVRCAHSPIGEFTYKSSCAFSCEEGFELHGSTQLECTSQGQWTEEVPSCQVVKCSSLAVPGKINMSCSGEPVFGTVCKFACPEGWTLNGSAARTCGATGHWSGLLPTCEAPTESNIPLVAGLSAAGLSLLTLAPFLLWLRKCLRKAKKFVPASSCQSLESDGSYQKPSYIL
Procedure, shortened: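 Human umbilical vein endothelial cells co-cultured with peripheral blood mononuclear cells under LPS stimulation; E-selectin measured by ELISA 24 h after chemical dosing. Activity fitted bidirectionally against DMSO as negative control and baseline.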
In the case of `Nc1nc(N)c2nc(CNc3ccc(C(=O)N[C@@H](CCC(=O)O)C(=O)O)cc3)cnc2n1`, the outcome is reported as “inactive”. In the case of `NS(=O)(=O)c1cc2c(cc1Cl)NCNS2(=O)=O`, the outcome is reported as “inactive”. For `O=C(N[C@@H](Cc1ccccc1)[C@@H](O)C(=O)N1C[C@@H](O)[C@@H](O)C1)c1cc2cc(Cl)ccc2[nH]1`, the outcome was “inactive”. For `COc1ccc(C)cc1N`, the outcome was “inactive”. `CCc1c(C(=O)NN2CCCCC2)nn(-c2ccc(Cl)cc2Cl)c1-c1ccc(Br)cc1` was tested, and the AC50 was 7.44 µM (active). In the case of `COc1ccc2c(c1)c(CC(=O)O)c(C)n2C(=O)c1ccc(Cl)cc1`, the outcome is reported as “inactive”. In the case of `Cc1ccc(C)c(O)c1C`, the outcome is reported as “inactive”. With `COCCOCCOC` the outcome was “inactive”. In the case of `CN1CCN(Cc2cc(-c3ccc4[nH]c(=O)oc4c3)co2)[C@@H](c2ccc(F)cc2)C1`, the outcome is reported as “inactive”. `Cc1nc(-c2ccc3c(c2)CCN(CCC2CCC(NC(=O)/C=C/c4ccc(F)cc4)CC2)CC3)no1` (configuration not stated) was tested, and the outcome was “inactive”. In the case of `O=C(O)Cc1ccccc1Nc1c(Cl)cccc1Cl`, the outcome is reported as “inactive”. `FC(F)(F)C(F)(F)C(F)(F)C(F)(F)C(F)(F)C(F)(F)CCI` was tested, and the outcome was “inactive”. With `COc1cc(-c2nc(NC(=O)c3cc4cc(C)cc(C)c4n3CC(=O)O)sc2CCC2CCCCC2)c(OC)cc1Cl` the AC50 was 8.51 µM (active). With `CC(=O)OC/C=C(\C)CCC=C(C)C` the outcome was “inactive”. With `CCOC(=O)C(C)(C)Oc1ccc(Cl)cc1` the outcome was “inactive”. `CN1CCCC1=O` was tested, and the outcome was “inactive”. `CCNc1cccc(C)c1` was tested, and the outcome was “inactive”. For `CCCCCCCCCCCCCCCCCC(=O)O`, the outcome was “inactive”. For `Cc1oc(-c2ccccc2)nc1CCOc1cccc2c1ccn2CCC(=O)O`, the outcome was “inactive”. For `CC1(C)NC(=O)NC1=O`, the outcome was “inactive”. `Cc1ccccc1Cl` was tested, and the outcome was “inactive”. For `Cc1cc(NC(=O)C(=O)O)cc(C)c1Oc1ccc(O)c2c1CCC2`, the outcome was “inactive”. With `Cc1cccc(Nc2cc(Cl)nc(SCC(=O)O)n2)c1C` the outcome was “inactive”. In the case of `CC(C)(C)c1cc(O)c(C(C)(C)C)cc1O`, the AC50 is reported as 7.72 µM (active). For `Cc1nc(C)nc(N2C[C@@H](C)N(c3ccnc([C@@H](C)O)n3)[C@@H](C)C2)n1`, the outcome was “inactive”. With `CC(=O)Oc1ccccc1C(=O)O` the outcome was “inactive”. `CCCCCCOCCO` was tested, and the outcome was “inactive”. With `CCCCCCCCCCCCCCCC` the outcome was “inactive”. With `C[Si]1(C)O[Si](C)(C)O[Si](C)(C)O[Si](C)(C)O1` the outcome was “inactive”.

These compounds were tested on Interleukin-8 (IL8), CXCL8 (gene 3576) (assay: BSK_LPS_IL8: BioMAP Diversity Plus: LPS Assay for Interleukin-8 (IL8) Biomarker Activity (AID 2283078)). Conditions: primary human HUVEC with PBMC; actives raise or lower the signal.
Procedure, shortened: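 Human umbilical vein endothelial cells co-cultured with PBMC were stimulated with LPS; IL-8 levels were measured by ELISA 24 h after chemical dosing. Activity was fitted bidirectionally against DMSO as negative control and baseline.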
With `Nc1nc(N)c2nc(CNc3ccc(C(=O)N[C@@H](CCC(=O)O)C(=O)O)cc3)cnc2n1` the outcome was “inactive”. With `NS(=O)(=O)c1cc2c(cc1Cl)NCNS2(=O)=O` the outcome was “inactive”. `O=C(N[C@@H](Cc1ccccc1)[C@@H](O)C(=O)N1C[C@@H](O)[C@@H](O)C1)c1cc2cc(Cl)ccc2[nH]1` was tested, and the outcome was “inactive”. `COc1ccc(C)cc1N` was tested, and the outcome was “inactive”. `CCc1c(C(=O)NN2CCCCC2)nn(-c2ccc(Cl)cc2Cl)c1-c1ccc(Br)cc1` was tested, and the AC50 was 5.2 µM (active). In the case of `COc1ccc2c(c1)c(CC(=O)O)c(C)n2C(=O)c1ccc(Cl)cc1`, the outcome is reported as “inactive”. With `Cc1ccc(C)c(O)c1C` the outcome was “inactive”. For `COCCOCCOC`, the outcome was “inactive”. `CN1CCN(Cc2cc(-c3ccc4[nH]c(=O)oc4c3)co2)[C@@H](c2ccc(F)cc2)C1` was tested, and the outcome was “inactive”. With `Cc1nc(-c2ccc3c(c2)CCN(CCC2CCC(NC(=O)/C=C/c4ccc(F)cc4)CC2)CC3)no1` (configuration not stated) the AC50 was 6.69 µM (active). With `O=C(O)Cc1ccccc1Nc1c(Cl)cccc1Cl` the outcome was “inactive”. With `FC(F)(F)C(F)(F)C(F)(F)C(F)(F)C(F)(F)C(F)(F)CCI` the outcome was “inactive”. With `COc1cc(-c2nc(NC(=O)c3cc4cc(C)cc(C)c4n3CC(=O)O)sc2CCC2CCCCC2)c(OC)cc1Cl` the AC50 was 12.2 µM (active). With `CC(=O)OC/C=C(\C)CCC=C(C)C` the outcome was “inactive”. In the case of `CCOC(=O)C(C)(C)Oc1ccc(Cl)cc1`, the outcome is reported as “inactive”. In the case of `CN1CCCC1=O`, the outcome is reported as “inactive”. In the case of `CCNc1cccc(C)c1`, the outcome is reported as “inactive”. `CCCCCCCCCCCCCCCCCC(=O)O` was tested, and the outcome was “inactive”. In the case of `Cc1oc(-c2ccccc2)nc1CCOc1cccc2c1ccn2CCC(=O)O`, the outcome is reported as “inactive”. With `CC1(C)NC(=O)NC1=O` the outcome was “inactive”. In the case of `Cc1ccccc1Cl`, the outcome is reported as “inactive”. For `Cc1cc(NC(=O)C(=O)O)cc(C)c1Oc1ccc(O)c2c1CCC2`, the outcome was “inactive”. `Cc1cccc(Nc2cc(Cl)nc(SCC(=O)O)n2)c1C` was tested, and the outcome was “inactive”. For `CC(C)(C)c1cc(O)c(C(C)(C)C)cc1O`, the AC50 was 1.39 µM (active). In the case of `Cc1nc(C)nc(N2C[C@@H](C)N(c3ccnc([C@@H](C)O)n3)[C@@H](C)C2)n1`, the outcome is reported as “inactive”. With `CC(=O)Oc1ccccc1C(=O)O` the outcome was “inactive”. In the case of `CCCCCCOCCO`, the outcome is reported as “inactive”. `CCCCCCCCCCCCCCCC` was tested, and the outcome was “inactive”. In the case of `C[Si]1(C)O[Si](C)(C)O[Si](C)(C)O[Si](C)(C)O1`, the outcome is reported as “inactive”.
